Data as given in PubChem BioAssay (NCI).
Compounds without any hit were thinned out: in the full panel of roughly 83,000, 20% have a hit.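 Activity criterion: percent growth below 10, measured after cells in 96-well plates were exposed to a single compound concentration for 48 hours.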 A number with no mark means an inactive call. Activity calls are given as the source filed them.

Legend:
Experiment in all cases: NCI-60 one-dose screen, 48 h (100 = growth as untreated, 0 = no growth, -100 = all killed)
Conditions in all cases: 10 µM unless noted
SK-MEL-2 melanoma = tested on: SK-MEL-2 melanoma
EKVX NSCLC = tested on: EKVX NSCLC
SN12C renal = tested on: SN12C renal
UO-31 renal = tested on: UO-31 renal
TK-10 renal = tested on: TK-10 renal
ACHN renal = tested on: ACHN renal
CAKI-1 renal = tested on: CAKI-1 renal
A498 renal = tested on: A498 renal
CCRF-CEM leukemia = tested on: CCRF-CEM leukemia
MOLT-4 leukemia = tested on: MOLT-4 leukemia

| SMILES | growth (SK-MEL-2 melanoma) | growth (EKVX NSCLC) | growth (SN12C renal) | growth (UO-31 renal) | growth (TK-10 renal) | growth (ACHN renal) | growth (CAKI-1 renal) | growth (A498 renal) | growth (CCRF-CEM leukemia) | growth (MOLT-4 leukemia) |
| --- | --- | --- | --- | --- | --- | --- | --- | --- | --- | --- |
| Cc1ccc(S(=O)(=O)n2cc(C3C(Cl)C(=O)N3c3ccc(N4CCOCC4=O)cc3)c3ccccc32)cc1 (stereo unspecified) | 74.7% | 72.6% | 44.5% | 37.6% | 88% | 71.4% | 24.9% | 65.8% | 29.5% | 47.5% |
| CCSC1=CC(=O)c2ccccc2C1=O | 94.2% | 92.8% | 82.8% | 27% | 89% | 3.01% (active) | 32.2% | 97.8% | -6.88% (active) | 5.83% (active) |
| CCOC(=O)CSc1nc2sc3c(c2c(=O)n1-c1ccc([N+](=O)[O-])cc1)CCCCC3 | 90.9% | 82.8% | 84.3% | 71.4% | 84.7% | 52.8% |  | 85.3% | 89% | 97% |
| COc1cc2cc(Oc3ccc(NC(=O)Nc4ccccc4)cc3)c(C)nc2cc1OCCN1CCCCC1 | 100% | 99.8% | 89.9% | 64.3% | 108% | 84.4% | 96.1% | 55.4% | -20.9% (active) | -22.2% (active) |
| CC(=O)c1c(Nc2ccc(F)c(F)c2F)[nH]c2c(F)cc(F)cc2c1=O | -52.6% (active) | 9.73% (active) | 1.04% (active) | 4.44% (active) | 12.7% | 0.167% (active) |  | -33.4% (active) | 6.3% (active) | -3.98% (active) |
| C=NNc1ccccc1 | 123% | 92.8% | 89.6% | 71% | 127% | 78% |  | 77.1% | 71.5% | 105% |
| CCN(CC)c1ccc(N2C(=O)/C(=C/c3cccs3)SC2=S)cc1 | 110% | 92.2% | 91.5% | 73.3% | 92.9% | 94.3% | 89.7% | 71.1% | 83% | 97.9% |
| CN(C)Cc1ccc(C(=O)Nc2ccc3ncnc(Nc4ccc(Oc5cccc(F)c5)c(Cl)c4)c3c2)cc1 | -27.1% (active) | 35.5% | 11.4% | 16% | 1.66% (active) | -85.8% (active) |  | 19.2% | -0.132% (active) | -13.2% (active) |
| COc1ccc(C2CC(c3ccc(Nc4nc(Nc5ccc(F)cc5)nc(Nc5ccc(F)cc5)n4)cc3)=NN2C(C)=O)cc1 (stereo unspecified) | 72% | 94.8% | 116% | 97.7% | 104% | 84.5% |  | 85.3% | 23.5% | 34.6% |
| CCCCCSB(SCCCCC)c1ccccc1 | 102% | 106% | 106% | 81.3% | 101% | 105% |  | 95.4% | 97.4% | 96.4% |
| O=C1/C(=C/c2ccccc2)CN(C(=O)c2cccnc2)C/C1=C\c1ccccc1 | 89.6% | 30.2% | 6.72% (active) | -54.5% (active) | 20.7% | -15.7% (active) |  | 65.3% | -15% (active) | 0.998% (active) |
| CCCCCCNc1nc(NCCCCCC)c2[nH]c(NCCCCCC)nc2n1 | 30.2% | 44% | 26.5% | 80.9% | 116% | 100% |  | 40.3% | -29.6% (active) | -12.5% (active) |
| N=c1sc(Cc2cc(Cl)ccc2Cl)cn1CC(=O)c1ccccc1 | 61.6% | 54.4% | 63% | 43.9% | 61.3% | 37.3% | 21.1% | 49% | 60% | 49.8% |
| CS(=O)(=O)Cc1cnc(C2OCCO2)s1 | 122% | 99% | 114% | 92% | 93.8% | 96.8% | 97.7% | 116% | 138% | 140% |
| O=C1/C(=C/c2ccc(Br)cc2)COc2ccc(O)c(O)c21 | 47.2% | 23.2% | -41.1% (active) | -99.2% (active) | 4.99% (active) | -84.2% (active) |  | 98.9% | -6.17% (active) | -9.5% (active) |
| CCCCCCCC/C=C\CCCCCCCCOc1ccc(CC(=O)NCC[N+](C)(C)C)cc1 | 101% | 87.8% | 50% | 92.8% | 24.6% | 60.8% | 44.6% | 68.9% | 54.6% | 75.1% |
| O=C1/C=C/[C@@H](O)[C@@H]2C[C@@H](O)C[C@H]2/C=C/CCC[C@H](CCOCc2ccccc2)O1 | -24.1% (active) | 1.3% (active) | 10.6% | 12.2% | -17.6% (active) | 5.36% (active) |  | -28.5% (active) | 27.5% | 7.56% (active) |
| Brc1ccc(-c2cnc3nonc3n2)cc1 | 88.9% | 72.1% | 96.1% | 63.6% | 96.3% | 76.9% | 59.7% | 96.7% | 30% | 37.5% |
| O=S(=O)(c1ccccc1)N1CCCN(c2nc(-c3ccccc3)nc3nc(-c4ccccc4)oc23)CC1 | 108% | 107% | 98.5% | 85.3% | 114% | 104% |  | 96.9% | 105% | 100% |
| O=C(/C=C/C12c3ccccc3C(c3ccccc31)C1C(=O)NC(=O)C12)c1ccccn1 (stereo unspecified) | 7.36% (active) | 19.6% | 17.2% | 6.89% (active) | 7.71% (active) | 1.3% (active) |  | -3.11% (active) | -16.1% (active) | -2.05% (active) |
| CCOC(=O)c1c(C)c2c(n1C)CSc1cc(S(=O)(=O)c3ccccc3)c(=O)[nH]c1-2 | 30.7% [100 µM] | 14.7% [100 µM] | 24.8% [100 µM] | 22.7% [100 µM] | 24.8% [100 µM] | 25.9% [100 µM] | 26.3% [100 µM] | 44.9% [100 µM] | 29.2% [100 µM] | 41.5% [100 µM] |
| Cc1cc2nc3c4ccccc4n(CCN(C)C)c3nc2cc1C | 11% | 18.1% | 16.9% | -12% (active) | 26.7% | -26.5% (active) | -3.55% (active) | -15.2% (active) | 10.3% | 4.73% (active) |
| C/C(=N\Nc1nc(C)cs1)c1cc2ccccc2o1 | 104% | 56.3% | 91.8% | 55.4% | 134% | 86.6% |  | 99.9% | 79.1% | 85.9% |
| COc1ccc2nc(Cl)c(/C=C/C(=O)c3ccc(NC(=O)CSc4nnc(-c5ccc(Cl)c(Cl)c5)n4-c4ccccc4)cc3)cc2c1 | 87.6% | 93.2% | 88.2% | 79.3% | 100% | 103% | 77.6% | 87% | 90.8% | 86.4% |
| CCCCCCC(CCCC)COC(=O)c1ccc(Cl)cc1 (stereo unspecified) | 109% | 112% | 105% | 98% | 110% | 110% | 100% | 93.9% | 105% | 98.8% |
| CCOC(=O)n1cc(-c2nonc2-c2cn(C)c3ccccc23)c2ccccc21 | 37.3% | 55.7% | 45.1% | 42.9% | 63.2% | 43.2% |  | 15.2% | 21.6% | 23.2% |
| COc1cc(C(=O)C(=O)c2cc(OC)c(O)c(OC)c2)cc(OC)c1O | 115% | 104% | 91.3% | 98.6% | 95.8% | 98% | 105% | 92.5% | 88.3% | 108% |
| COc1ccc(NC(=O)c2ccc(C(=O)Nc3ccc(OC)cc3OC)cc2)c(OC)c1 | 80.4% | 73.7% | 65% | 52.4% | 69.7% | 71.9% | 68.1% | 58.6% | 90% | 94.3% |
| Cc1ccc(C)c2c1C(O)(C#Cc1ccccc1)c1ccccc1C2(O)C#Cc1ccccc1 (stereo unspecified) | 15.9% | 38.5% | 71.5% | 19.6% | 58.8% | 49.7% | 71.9% | 69.2% | 27.5% | 19.5% |
